Experimental data taken from the supplement of paper PMC9023506.
Structures can show the parent of a compound that is named as a salt.

system: Danio rerio larvae (5 dpf); test: optomotor response to red moving lines, difference vs DMSO (percentage points (treated minus DMSO)); higher = more of the behaviour than the DMSO vehicle control; conditions: 10 µM; exposure time: 3 h pre-incubation + 3 h imaging
Procedure: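 5-dpf wild-type zebrafish larvae were imaged in 96-well plates. They were treated with 190 Tocris FDA-approved drugs at 10 µM (1 µl/ml DMSO) for 3 h before and 3 h during imaging at 28.5 °C, 48 larvae per drug. Automated image analysis gave % time moving and optomotor responses. Values are drug group mean minus DMSO vehicle mean (n=844), in percentage points, for 10 behaviours.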

Row | Compound | optomotor response to red moving lines
1 | CC(C)c1nc(CN(C)C(=O)N[C@H](C(=O)N[C@@H](Cc2ccccc2)C[C@H](O)[C@H](Cc2ccccc2)NC(=O)OCc2cncs2)C(C)C)cs1 [Ritonavir] | -2.77
2 | CC1CNc2c(cccc2S(=O)(=O)N[C@@H](CCCNC(=N)N)C(=O)N2CC[C@@H](C)C[C@@H]2C(=O)O)C1 (stereo not given in full) [Argatroban] | -3.42
3 | Nc1nc(NC2CC2)c2ncn([C@H]3C=C[C@@H](CO)C3)c2n1 [Abacavir hemisulfate] | -1.56
4 | NS(=O)(=O)c1cc2c(cc1Cl)NC(C1CC3C=CC1C3)NS2(=O)=O (stereo not given) [Cyclothiazide] | -6.66
5 | Cc1cc2c(s1)Nc1ccccc1N=C2N1CCN(C)CC1 [Olanzapine] | 4.76
6 | OCCN1C[C@H](O)[C@@H](O)[C@H](O)[C@H]1CO [Miglitol] | 9.81
7 | CC(C)(C)NC(=O)[C@@H]1C[C@@H]2CCCC[C@@H]2CN1C[C@@H](O)[C@H](Cc1ccccc1)NC(=O)[C@H](CC(N)=O)NC(=O)c1ccc2ccccc2n1 [Saquinavir mesylate] | -16.6
8 | CC(C)c1nc(N(C)S(C)(=O)=O)nc(-c2ccc(F)cc2)c1/C=C/[C@@H](O)C[C@@H](O)CC(=O)O [Rosuvastatin calcium] | 7.07
9 | CN(C)CC/C=C1/c2ccccc2COc2ccc(CC(=O)O)cc21 [Olopatadine hydrochloride] | 19
10 | Cn1cnc([N+](=O)[O-])c1Sc1ncnc2[nH]cnc12 [Azathioprine] | 3.86
11 | CC1(C)O[C@@H]2[C@@H](CO[C@@]3(COS(N)(=O)=O)OC(C)(C)O[C@@H]23)O1 [Topiramate] | -0.793
12 | COc1c(C)c2c(c(O)c1C/C=C(\C)CCC(=O)OCCN1CCOCC1)C(=O)OC2 [Mycophenolate mofetil] | 12.2
13 | CCOC(=O)c1ncn2c1CN(C)C(=O)c1cc(F)ccc1-2 [Flumazenil] | -7.04
14 | Cc1nc(Nc2ncc(C(=O)Nc3c(C)cccc3Cl)s2)cc(N2CCN(CCO)CC2)n1 [Dasatinib] | -9.17
15 | Cc1c(-c2ccc(O)cc2)n(Cc2ccc(OCCN3CCCCCC3)cc2)c2ccc(O)cc12 [Bazedoxifene acetate] | 9.09
16 | CCCCCCCN(CC)CCCC(O)c1ccc(NS(C)(=O)=O)cc1 (stereo not given) [Ibutilide hemifumarate] | 10.1
17 | CCOc1ccccc1OCCN[C@H](C)Cc1ccc(OC)c(S(N)(=O)=O)c1 [Tamsulosin hydrochloride] | -6.78
18 | Cc1ccc(O)c([C@H](CCN(C(C)C)C(C)C)c2ccccc2)c1 [Tolterodine L-tartrate] | -0.0985
19 | O=C(NCC1CCCCN1)c1cc(OCC(F)(F)F)ccc1OCC(F)(F)F (stereo not given) [Flecainide acetate] | -9.35
20 | CCOc1cc(CC(=O)N[C@@H](CC(C)C)c2ccccc2N2CCCCC2)ccc1C(=O)O [Repaglinide] | 3.38

Row | Compound | optomotor response to red moving lines
21 | NC(=O)c1ncn([C@@H]2O[C@H](CO)[C@@H](O)[C@H]2O)n1 [Ribavirin] | 7.68
22 | CCC(=O)O[C@]1(C(=O)SCF)[C@H](C)C[C@H]2[C@@H]3C[C@H](F)C4=CC(=O)C=C[C@]4(C)[C@@]3(F)[C@@H](O)C[C@@]21C [Fluticasone propionate] | -12.2
23 | Clc1ccccc1C(c1ccccc1)(c1ccccc1)n1ccnc1 [Clotrimazole] | 26.3
24 | CCCCC(=O)N(Cc1ccc(-c2ccccc2-c2nnn[nH]2)cc1)[C@H](C(=O)O)C(C)C [Valsartan] | 7.8
25 | CN1CCN(CCCN2c3ccccc3Sc3ccc(Cl)cc32)CC1 [Prochlorperazine dimaleate] | 4.44
26 | CC(C)C(=O)Nc1ccc([N+](=O)[O-])c(C(F)(F)F)c1 [Flutamide] | -10.8
27 | Nc1nc(Cl)nc2c1ncn2[C@@H]1O[C@H](CO)[C@@H](O)[C@@H]1F [Clofarabine] | 1.11
28 | COc1ccc(Cl)cc1C(=O)NCCc1ccc(S(=O)(=O)NC(=O)NC2CCCCC2)cc1 [Glibenclamide] | 10.2
29 | CC(CCc1ccc(O)cc1)NCCc1ccc(O)c(O)c1 (stereo not given) [Dobutamine hydrochloride] | 5.06
30 | CC1=Nc2ccc(Cl)cc2S(=O)(=O)N1 [Diazoxide] | 0.599
31 | CC(=O)O[C@H]1C(=O)[C@@]2(C)[C@H]([C@H](OC(=O)c3ccccc3)[C@]3(O)C[C@H](OC(=O)[C@H](O)[C@@H](NC(=O)c4ccccc4)c4ccccc4)C(C)=C1C3(C)C)[C@]1(OC(C)=O)CO[C@@H]1C[C@@H]2O [Taxol] | 6.51
32 | CCCc1nc(C(C)(C)O)c(C(=O)O)n1Cc1ccc(-c2ccccc2-c2nnn[nH]2)cc1 [Olmesartan] | -10.3
33 | N#Cc1ccc(C(c2ccc(C#N)cc2)n2cncn2)cc1 [Letrozole] | -12.7
34 | NC(=O)N1c2ccccc2C=Cc2ccccc21 [Carbamazepine] | -0.139
35 | CC(=O)NC[C@H]1CN(c2ccc(N3CCOCC3)c(F)c2)C(=O)O1 [Linezolid] | 4.59
36 | COC(c1ccccc1)(c1ccccc1)[C@H](Oc1nc(C)cc(C)n1)C(=O)O [Ambrisentan] | -4.02
37 | NC(=O)OCC(COC(N)=O)c1ccccc1 [Felbamate] | -9.28
38 | CC(C)(C(=O)c1cccnc1)c1cccnc1 [Metyrapone] | 4.83
39 | O=C(O)c1cc(/N=N/c2ccc(S(=O)(=O)Nc3ccccn3)cc2)ccc1O [Sulfasalazine] | 2.01
40 | COc1cc2nc(N3CCN(C(=O)c4ccco4)CC3)nc(N)c2cc1OC [Prazosin hydrochloride] | -6.9
